PERK inh: blocks human PERK kinase | inhibition, % at 5.6 µM | 220,000 compounds, 0.17% hits | AID 1416 | CHO PERK-DD fusion, SEAP luminescence translation reporter | Q9NZJ5;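 active = inhibition above the mean inhibition of all tested compounds plus 3 SD, set separately per screening campaign, cut at about 2.9% in these data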;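 also: PERK kinase domain activated by AP20187 dimerizer at 100 nM; 0% = DMSO with dimerizer and 100% = rapamycin at 8.4 µM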
Arbovirus inh: blocks arbovirus infection; inhibition, % at 10 µM; AID 1251; arbovirus infection cell-based antiviral screen; 200,000 compounds, 0.37% hits; in the data active = inhibition above about 30%
WT yeast gro inh: growth inhibition of WT yeast, mitochondrial fusion screen; mitochondrial fusion phenotypic screen, WT strain; 190,000 compounds, 2.1% hits; inhibition, % at 10 µM; AID 1362; in the data active = inhibition above about 58%; tested in S. cerevisiae
ROMK primary: modulates human ROMK potassium channel activity | P48048 | Tet-inducible ROMK, thallium flux fluorescence; actives lie on both sides | B-score at 10 µM | 130,000 compounds, 2% hits | AID 1918;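 active = signal ratio slope over the read window, or its plate-corrected B-score, at least 3 SD from the plate mean, either direction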;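 also: B-score of the F/F0 ratio slope over 7 to 12 s after thallium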
Target sequence (P48048 whole entry, looked up): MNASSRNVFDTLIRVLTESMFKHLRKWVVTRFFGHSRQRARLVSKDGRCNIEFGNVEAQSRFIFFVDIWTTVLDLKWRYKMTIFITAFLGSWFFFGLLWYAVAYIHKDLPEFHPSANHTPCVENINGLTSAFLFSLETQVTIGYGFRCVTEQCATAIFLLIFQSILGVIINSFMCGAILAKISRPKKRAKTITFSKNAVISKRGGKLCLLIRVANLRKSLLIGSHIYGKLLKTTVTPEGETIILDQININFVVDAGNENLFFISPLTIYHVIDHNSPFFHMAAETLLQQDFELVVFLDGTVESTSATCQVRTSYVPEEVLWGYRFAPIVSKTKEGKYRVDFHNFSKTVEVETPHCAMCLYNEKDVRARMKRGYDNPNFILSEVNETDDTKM
* marks the source's active call; other numbers are inactive results. Sampled rows, rich in hits. Any-hit rate of the full collection: about 3.3%.

How did COc1ccc(C(C)NC(=O)c2ccc([N+](=O)[O-])cc2)cc1OC (centres undefined) do in these assays?
PERK inh: 0.7; Arbovirus inh: 0.3; WT yeast gro inh: -16.7

What do the screens show for `CC(C)(C)NC(=O)C(c1ccco1)N(C(=O)Cn1nnc(-c2ccc(F)cc2)n1)c1ccccc1F` (centres undefined)?
PERK inh: -0.4; Arbovirus inh: 7.5; WT yeast gro inh: 62.8*

Results for O=[N+]([O-])c1ccc2nc(/C=C/c3ccc(Cl)cc3)[nH]c2c1 ?
PERK inh: -0.4; Arbovirus inh: -23.7; WT yeast gro inh: 67.2*

What do the screens show for `Cc1ccc(C(=O)NC(=S)NCC(=O)c2ccccc2)cc1`?
PERK inh: 0.4; Arbovirus inh: -0.8; WT yeast gro inh: 60.6*

How did CCSc1ccc(NC(=O)c2cccnc2)cc1 do in these assays?
PERK inh: 0.9; Arbovirus inh: 0.1; WT yeast gro inh: -14.9

How did COc1ccc(CNC(=S)N2CCN(Cc3ccccc3)CC2)cc1 do in these assays?
PERK inh: 0.6

How did CCN1CCN(c2cc(N3CCc4ccccc4C3)c(F)cc2[N+](=O)[O-])CC1 do in these assays?
PERK inh: -0.4; Arbovirus inh: -30.1; WT yeast gro inh: 81.5*

What do the screens show for `CC1(C)CC(=O)C(C(=O)CCCCC(=O)C2C(=O)CC(C)(C)CC2=O)C(=O)C1`?
PERK inh: 0.1; Arbovirus inh: 19.4; WT yeast gro inh: 1.7; ROMK primary: 0.171

What do the screens show for `NS(=O)(=O)c1ccc(NC(=O)COC(=O)c2cnccn2)cc1`?
PERK inh: 0.1; Arbovirus inh: 6.3; WT yeast gro inh: -8.5; ROMK primary: -0.546

How did CC(Sc1nc2ccccc2n1C)C(=O)NC(c1ccccc1)c1ccccc1 (centres undefined) do in these assays?
PERK inh: -1.1; Arbovirus inh: 2.3; WT yeast gro inh: 58.5*

Results for Cc1ccc(NC(=O)c2cc(-c3ccccc3)nn2-c2ccccc2)cc1 ?
PERK inh: 0.3; Arbovirus inh: 6.1; WT yeast gro inh: 65.5*; ROMK primary: 0.758

What do the screens show for `Cc1nn(-c2ccccc2)c(C)c1NC(=O)c1ccc(S(=O)(=O)N2CCCC2)cc1`?
PERK inh: 0.1; Arbovirus inh: 8.3; WT yeast gro inh: 73.7*

What do the screens show for `O=C(N/N=C/c1ccccn1)NC12CC3CC(CC(C3)C1)C2`?
PERK inh: -0.4

What do the screens show for `C=CCc1ccc(OCCOCCOc2cccc3cccnc23)c(OC)c1`?
PERK inh: -0.4; Arbovirus inh: 10.3; WT yeast gro inh: -27.4; ROMK primary: -0.0385

Results for CCC1Oc2ccc(C)cc2N(CC(=O)NCCCN2CCCCC2CC)C1=O (centres undefined) ?
PERK inh: -0.1; Arbovirus inh: -2.2; WT yeast gro inh: 81.4*

Results for FC(F)(F)c1ccc(NC(=S)NCc2ccccc2)cc1 ?
PERK inh: 0.7; Arbovirus inh: -0.8; WT yeast gro inh: 60.1*; ROMK primary: 0.52

Results for Cn1c(=O)[nH]c(=O)c2c1nc(Br)n2CCSc1nc2ccccc2o1 ?
PERK inh: 1.1; Arbovirus inh: 19.8; WT yeast gro inh: -8.5; ROMK primary: -0.106

What do the screens show for `CN(C)S(=O)(=O)Oc1cccc(C(=O)Nc2ccccc2Cl)c1`?
PERK inh: 0.2; Arbovirus inh: -0.8; WT yeast gro inh: 30.2

What do the screens show for `COc1coc(C(O)C[N+](=O)[O-])cc1=O` (centres undefined)?
PERK inh: 0.8; Arbovirus inh: -1.1; WT yeast gro inh: -5.3; ROMK primary: -0.915

What do the screens show for `COc1ccc(NC(=O)c2ccc(Cl)c(S(=O)(=O)N3CCc4ccccc4C3)c2)cn1`?
PERK inh: 0.0; Arbovirus inh: -19.9; WT yeast gro inh: 58.4*; ROMK primary: 0.49

What do the screens show for `O=C(CS(=O)(=O)Cc1ccccc1)Nc1ncccn1`?
PERK inh: 0.0; Arbovirus inh: 5.3; WT yeast gro inh: -2.9

What do the screens show for `COc1ccc(CC(=O)N2CCC(Nc3nc4ccccc4n3Cc3ccc(F)cc3)CC2)cc1`?
PERK inh: -1.2; Arbovirus inh: -10.6; WT yeast gro inh: 10.1; ROMK primary: -3.98*

Results for Cn1nc(NC(=O)CC23CC4CC(CC(C4)C2)C3)c2c(F)cccc21 ?
PERK inh: -0.7; ROMK primary: -1.09

What do the screens show for `C/C(=N\Nc1nc(N2CCCCC2)nc(N2CCOCC2)n1)c1cccs1`?
PERK inh: -0.7; Arbovirus inh: -2.7; WT yeast gro inh: -2.5; ROMK primary: 0.0277

How did c1ccc(-c2nnn(C34CC5CC(CC(C5)C3)C4)n2)cc1 do in these assays?
PERK inh: 1.4; Arbovirus inh: 0.6; WT yeast gro inh: 80.9*

Screening results (PubChem BioAssay)
